Inconclusive results are not listed. Entries that show only a call come without a potency. The source made the active and inactive calls. Calls follow the shape of the dose curve; as a rule, active = well fitted curve in the direction sought with a large enough effect; inconclusive = small, poorly fitted or top-dose-only effect, or another doubt; inactive = no such curve, though single readings can be large; an effect the other way counts as inactive or inconclusive.
assay: qHTS for Inhibitors of Plasmodium falciparum (GB4) proliferation (AID 504315); also: nearly all actives have a fitted effect of over 50% in size; details: P. falciparum GB4 in erythrocytes, SYBR Green DNA, 72 h; series mostly up to 6.7 µM
Method in brief: (§1)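 Erythrocytes infected with P. falciparum line (0.3% parasitemia, 2.5% hematocrit final) incubated with compounds 72 h at 37 °C, 5% CO2; SYBR Green lysis buffer added, fluorescence read next day. Normalized to 0.29 uM artemisinin and DMSO.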
Potency is read from the fitted curve at half-maximal effect.

Structure (SMILES)	Potency
CCN1C(=O)[C@@H]2[C@H]3[C@H](O)[C@H](O)CC(=NOC[C@H]4O[C@H](c5ccccc5)C=C[C@H]4Oc4ccc(OC)cc4)[C@@H]3CC[C@H]2C1=O	inactive
CC(=O)[C@@H]1[C@@H](C)N(Cc2ccccc2)C(=O)N[C@H]1c1ccccc1	inactive
CC(CCC#N)[N+](=O)[O-] (configuration not stated)	inactive
CC(C)OC(=O)[C@H](C)NC(=O)N1CCc2nc(-c3ccccc3)c3c(c2C1)CO[C@@H](C)C3	inactive
COC(=O)[C@@]1(C=C[C@@H](C)[C@H](OC)c2ccccc2Br)[C@@H]2OCCC[C@@H]21	inactive
CCN1C(=NCCCCO)NC(c2cccc(C(F)(F)F)c2)C(C(=O)OC)=C1C (configuration not stated)	inactive
CC(=O)OC[C@H]1O[C@H](CCON=C(C)CCC(=O)OC[C@H]2O[C@H](C#Cc3ccccc3)C=C[C@H]2Oc2ccc(C)cc2)C=C[C@H]1OC(C)=O	inactive
CC1=CC[C@@H](COc2ccccc2)O[C@@]2(C1)C(=O)Nc1cccc(Br)c12	inactive
C=CCN1C(=O)CC[C@@]23C1=NC(C(=O)OC)=C(C(=O)OC)[C@@H]2N(CC#CC)c1ccccc13	inactive
CCCNC(=O)OC[C@H]1O[C@H](CCON=C(C)CCN2CCCc3nc(C)c(C)cc32)C=C[C@H]1Oc1ccc(OC)cc1	1.9 µM (active)
C=CCOC(=O)N[C@H](c1cccc(C(F)(F)F)c1)C(C(C)=O)C(C)=O	inactive
COC(=O)[C@H]1O[C@@H](c2cc(OC)c(C)c(OC)c2OCc2ccccc2)[C@H](C)[C@@H]2O[C@]12C	2.13 µM (active)
COC(=O)[C@@H]1C=C[C@H](C)[C@H](CCOc2ccccc2)O1	inactive
C=C(C)C(O)C=Cc1ccc(C(F)(F)F)cc1 (configuration not stated)	inactive
COC(=O)CC=C[C@@H](C)[C@@H](C=NOC[C@@H](O)COCc1ccco1)NS(=O)(=O)c1ccc(C)cc1	inactive
CCOC(=O)N1C2=NC(C(=O)OC)=C(C(=O)OC)[C@@H]3N(C)c4ccccc4[C@]23C[C@H]1C(=O)OC	inactive
COC[C@@H](O)[C@H]1OCc2cc(OC)ccc2[C@H]1C=Cc1ccccc1	inactive

assay: qHTS for Inhibitors of Plasmodium falciparum (7G8) proliferation (AID 504316); also: nearly all actives have a fitted effect of over 65% in size; details: P. falciparum 7G8 in erythrocytes, SYBR Green DNA, 72 h; series mostly up to 6.7 µM
Method in brief: as §1

Structure (SMILES)	Potency
COC(=O)C1=C[C@@]2(c3ccc(OC)cc3[C@@H](OC)[C@@H]2C)[C@@H]2C=C[C@@H]1C2	inactive
COc1ccc(C(O)C2=CCCC2=O)cc1 (configuration not stated)	inactive
CCOC(=O)CN1C(=O)NC(c2ccccc2)C(C(C)=O)=C1C (configuration not stated)	inactive
COC1=C[C@H](C(=O)NCCNC(C)=O)[C@@]2(C)Cc3ccccc3[C@@H]2CC1=O	inactive
COC(=O)N[C@@H](c1ccccc1)[C@]1(C(C)=O)CCCC1=O	inactive
CC1=C[C@@H](COCc2ccccc2)O[C@@]2(C1)C(=O)N(Cc1ccc(Br)cc1)c1ccccc12	inactive
COCCN1C(=O)NC(c2cccc(C(F)(F)F)c2)C(C(C)=O)=C1C (configuration not stated)	inactive
CCCNC(=O)OC[C@H]1O[C@H](CCON=C(C)CCN2CCCc3nc(C)c(C)cc32)C=C[C@H]1Oc1ccc(OC)cc1	1.35 µM (active)
CCC(=O)OC1(C)C(=O)C=C2C=C(c3ccc(C#N)cc3)OC=C2C1=O (configuration not stated)	inactive
C=C(C)C(O)C=Cc1ccc(C(F)(F)F)cc1 (configuration not stated)	inactive
C=CC[C@@H]1C=C(C(=O)OC)N(C(=O)C(F)(F)F)[C@@H](c2ccccc2Br)[C@@H]1C	inactive
CCN(CC)CCCN1C(=O)C2=C(C1=O)C1N(C)c3ccccc3[C@@]13C[C@@H](CO)N(C(=O)CCC(=O)OC)C3=N2 (some centres not stated)	inactive
CC(=O)Nc1ccc(S(=O)(=O)N2CCc3nc(-c4ccccc4)c4c(c3C2)CO[C@@H](C)C4)cc1	inactive
CC(=O)OC[C@H]1O[C@H](CC=NOC[C@@H](O)COCc2ccco2)C=C[C@H]1OC(C)=O	inactive
CCCCC#C[C@@H]1C=C[C@H](Oc2ccc(C(=O)OC)cc2)[C@@H](COC(=O)OCC)O1	inactive
COC(=O)C12C[C@H](C)C3C(C)C(c4ccccc4C31)N2C(=O)C(F)(F)F (some centres not stated)	inactive

assay: qHTS for Inhibitors of Plasmodium falciparum (HB3) proliferation (AID 504318); also: nearly all actives have a fitted effect of over 60% in size; details: P. falciparum HB3 in erythrocytes, SYBR Green DNA, 72 h; series mostly up to 7.21 µM
Method in brief: as §1

Structure (SMILES)	Potency
CC(CCC#N)[N+](=O)[O-] (configuration not stated)	inactive
COc1ccc(C(O)C2=CCCC2=O)cc1 (configuration not stated)	inactive
CCOC(=O)CN1C(=O)NC(c2ccccc2)C(C(C)=O)=C1C (configuration not stated)	inactive
COC1=C[C@H](C(=O)NCCNC(C)=O)[C@@]2(C)Cc3ccccc3[C@@H]2CC1=O	inactive
COC(=O)[C@@]1(C=C[C@@H](C)[C@H](OC)c2ccccc2Br)[C@@H]2OCCC[C@@H]21	inactive
CCN1C(=NCCCCO)NC(c2cccc(C(F)(F)F)c2)C(C(=O)OC)=C1C (configuration not stated)	inactive
COCCN1C(=O)NC(c2cccc(C(F)(F)F)c2)C(C(C)=O)=C1C (configuration not stated)	inactive
COC(=O)CC=C[C@@H](C)[C@H](O)c1ccccc1Br	1.9 µM (active)
COc1cccc([C@@H]2Oc3ccc(OC)cc3[C@H](O)[C@@H]2O)c1	inactive
CCCNC(=O)OC[C@H]1O[C@H](CCON=C(C)CCN2CCCc3nc(C)c(C)cc32)C=C[C@H]1Oc1ccc(OC)cc1	1.69 µM (active)
N#Cc1ccc2c(c1)C[C@]1(c3ccsc3)Oc3c(c(=O)oc4ccccc34)[C@H]2O1	inactive
COCCN1C(=O)NC(c2ccc(Br)cc2)C(C(C)=O)=C1C (configuration not stated)	inactive
C=CCOC(=O)N[C@H](c1cccc(C(F)(F)F)c1)C(C(C)=O)C(C)=O	inactive
CCC(=O)OC1(C)C(=O)C=C2C=C(c3ccc(C#N)cc3)OC=C2C1=O (configuration not stated)	inactive
C=C(C)C(O)C=Cc1ccc(C(F)(F)F)cc1 (configuration not stated)	inactive
COc1ccc2c(c1)[C@@]1(OCCC=C[C@@H]1C)C(=O)N2CC=C(C)CCC=C(C)C	inactive
C=CC[C@@H]1C=C(C(=O)OC)N(C(=O)C(F)(F)F)[C@@H](c2ccccc2Br)[C@@H]1C	inactive
CCN(CC)CCCN1C(=O)C2=C(C1=O)C1N(C)c3ccccc3[C@@]13C[C@@H](CO)N(C(=O)CCC(=O)OC)C3=N2 (some centres not stated)	inactive
CC(=O)Nc1ccc(S(=O)(=O)N2CCc3nc(-c4ccccc4)c4c(c3C2)CO[C@@H](C)C4)cc1	inactive
CC(=O)OC[C@H]1O[C@H](CC=NOC[C@@H](O)COCc2ccco2)C=C[C@H]1OC(C)=O	inactive
CCOC(=O)N1C2=NC(C(=O)OC)=C(C(=O)OC)[C@@H]3N(C)c4ccccc4[C@]23C[C@H]1C(=O)OC	inactive
COC[C@@H](O)[C@H]1OCc2cc(OC)ccc2[C@H]1C=Cc1ccccc1	inactive
CCCCC#C[C@@H]1C=C[C@H](Oc2ccc(C(=O)OC)cc2)[C@@H](COC(=O)OCC)O1	inactive
COC(=O)C12C[C@H](C)C3C(C)C(c4ccccc4C31)N2C(=O)C(F)(F)F (some centres not stated)	inactive
